High-throughput results as filed in PubChem BioAssay.
TNAP act DEA: human TNAP enzyme activators, primary screen, biochemical, luminescent, intermediate phosphate acceptor level; purified TNAP, CDP-star luminescence, 100 mM DEA, 30 min; active compounds read high; scale: 0 levamisole-inhibited, 1 vehicle-only enzyme; activation factor at 20 µM; 64,000 tested, under 10 active;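 active means activation factor of at least 2 at 20 µM, relative to controls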
HePTP inh: inhibitors of human HePTP phosphatase, primary screen, biochemical, absorbance, leukemia target | Tyrosine-protein phosphatase non-receptor type 7 (Homo sapiens), P35236 | recombinant HePTP phosphatase activity, OD absorbance | inhibition, % at 20 µM | actives 0.64% (n = 110,000) | AID 521, 2006; in the data active means inhibition above about 50%;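 further: plate controls were vehicle for no effect and reference inhibitor for full effect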
Ecoli WT expand: growth inhibitors of wild-type E. coli, primary screen, strain BW25113, expanded library, OD600; OD600 absorbance; growth inhibition, % at 100 µM; actives 0.15% (n = 98,000); AID 710, 2007;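 active means growth inhibition above about 50% at one test dose, limit read from the data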;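 further: growth measured after 20 h incubation at 37 °C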
PLAP act: PLAP enzyme activators, biochemical, luminescence, HTS; AID 696, 2007; actives 1.2% (n = 96,000); purified PLAP enzyme, luminescent substrate read-out; active compounds read high; activation fold at 20 µM; in the data active means activation fold above about 2
Target sequence (P05187 whole entry, looked up): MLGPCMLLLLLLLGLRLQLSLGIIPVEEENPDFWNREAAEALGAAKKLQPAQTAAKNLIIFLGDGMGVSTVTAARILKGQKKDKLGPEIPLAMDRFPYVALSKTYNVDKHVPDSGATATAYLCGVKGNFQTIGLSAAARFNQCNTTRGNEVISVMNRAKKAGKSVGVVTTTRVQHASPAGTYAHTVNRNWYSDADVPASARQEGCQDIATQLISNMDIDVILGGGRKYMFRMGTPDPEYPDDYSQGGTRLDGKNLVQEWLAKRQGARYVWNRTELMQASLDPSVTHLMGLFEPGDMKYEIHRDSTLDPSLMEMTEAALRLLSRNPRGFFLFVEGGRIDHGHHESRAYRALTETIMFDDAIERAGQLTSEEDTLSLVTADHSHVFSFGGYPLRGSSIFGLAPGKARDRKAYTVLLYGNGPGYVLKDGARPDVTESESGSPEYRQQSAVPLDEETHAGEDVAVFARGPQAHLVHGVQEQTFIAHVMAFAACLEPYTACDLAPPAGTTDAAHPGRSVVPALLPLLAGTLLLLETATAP
Active calls of the source: *; . = not tested or not shown. The list is not random: actives were taken first. Their share in the collection is about 1.3%.

SMILES | TNAP act DEA | HePTP inh | Ecoli WT expand | PLAP act
CC(=O)CCc1c(C)[nH]c2ccc(NC(C)=O)cc2c1=O | 1 | 2 | 3 | 1
CC(C)Sc1nc(N2CCOCC2)c2c(c1C#N)CC(C)(C)N(C)C2 | . | . | -2 | 2*
CCOc1cccc(NCc2cc3c(C(C)(C)C)nn(-c4ccccc4)c3[nH]c2=O)c1 | . | . | -15 | 12
COc1ccc(C2=C(Nc3ccc4oc5ccccc5c4c3)c3ccccc3C2=O)cc1 | . | 5 | . | .
Brc1ccc(OCc2nc(-c3ccccn3)no2)cc1 | . | -1 | . | .
Cc1ccc(-n2ncc3c(NCc4ccccn4)ncnc32)c(C)c1 | 1 | 6 | 4 | 2*
CCc1ccc(NC(=O)CNC(=O)c2cn(-c3ccccc3OC)c(=O)c3ccccc23)cc1 | . | . | -11 | 2.2*
O=C(NC1CCCCCC1)c1cc(-c2ccco2)nc2ccccc12 | . | 98* | . | .
COc1ccc(/C=C/C(=O)NC(=S)NNC(=O)c2cccnc2)cc1OC | . | . | -7 | 2*
COc1ccc(CC(=O)Nc2ccc(S(=O)(=O)Nc3nccc(C)n3)cc2)cc1 | . | . | -1 | 2.1*
COC(=O)c1ccc(Cn2c(C)cc(C)[n+]2C)o1 | . | . | 7 | 1.1
COc1cc(Br)c(/C=C2/C(=O)N(c3ccc(C)cc3)N=C2C)cc1OC | . | -1 | . | .
O=C(Nc1ccc2oc(-c3ccccc3F)nc2c1)c1cccc([N+](=O)[O-])c1 | . | 99* | . | .
c1ccc(-c2noc(C34CC5CC(CC(C5)C3)C4)n2)cc1 | . | . | 3 | 0.8
CC1CCc2c(sc(NC(=O)C3CC=CCC3C(=O)O)c2C(N)=O)C1 (configuration not stated) | . | 5 | . | .
Cc1ccc(CN2CC34C=CC(O3)C(C(=O)NCc3ccc5c(c3)OCO5)C4C2=O)cc1 (configuration not stated) | 1 | -7 | 3 | 1.4
Cc1ccccc1NC(=O)c1c(NC(=O)Cc2ccccc2)sc2c1CCCCC2 | . | 8 | . | .
Nc1nc(SCC(=O)Nc2ccccc2Sc2ccccc2)n[nH]1 | . | . | -1 | 2.3*
O=C(O)c1ccc(NC(=O)c2ccc3c(c2)C(=O)N(c2ccc([N+](=O)[O-])cc2)C3=O)cc1 | . | 59* | . | .
Cc1cc(Cl)c(OCCCNCc2ccccc2)c(Br)c1 | . | . | 57* | 1
COc1ccc(-c2c(C)n([O-])c3c([n+]2=O)CCC3)cc1 | . | 104* | . | .
Cc1ccc(S(=O)(=O)N2CCC(C(=O)N3CCC[C@H]3C(=O)NC3CCS(=O)(=O)C3)CC2)cc1 (some centres not stated) | 0.9 | 0 | 8 | 2*
Cc1cccc(NC(=O)c2cnccn2)c1 | . | 60* | . | .
CC(C)(C)c1nn(-c2ccccc2)c2[nH]c(=O)c(CNCc3ccc4c(c3)OCO4)cc12 | . | . | 19 | 2.1*
COc1ccc(C(C#N)C2(C)OCCO2)cc1OC (configuration not stated) | 0.9 | 6 | 1 | 1.1
SMILES | TNAP act DEA | HePTP inh | Ecoli WT expand | PLAP act
NC1C2CN(c3nc4c(cc3F)c(=O)c(C(=O)O)cn4-c3ccc(F)cc3F)CC12 (configuration not stated) | 0.9 | 1 | 97* | 0.7
COc1ccc(-c2nc(N3CCOCC3)nc3n[nH]c(N)c23)cc1 | 1 | 0 | 0 | 1.1
O=C1OCC(CO)(CO)N=C1NNc1ccc(Cl)c(Cl)c1 | . | . | 88* | 1.1
CCC(C)(C)C1CCc2c(sc(NC(=O)CCCC(=O)O)c2C(N)=O)C1 (configuration not stated) | . | 5 | . | .
COc1cc(Cl)cc(/C=N/NC(=O)/C(=C\c2ccc3c(c2)OCO3)NC(=O)c2ccccc2)c1O | . | 2 | . | .
O=C(/C=C/c1ccccc1)NC(=S)NNC(=O)c1cccnc1 | . | . | -6 | 1.7
Cc1ccc(S(=O)(=O)N(C)c2ccc(C(=O)N3CCN(Cc4ccc5c(c4)OCO5)CC3)cc2)cc1 | . | . | -13 | 2*
O=C(NCc1ccc(Cl)cc1Cl)C(=O)NC1CCCC1 | . | 61* | . | .
Cc1nnc(SCC(=O)Nc2ccc(Br)cn2)[nH]c1=O | 0.8 | -4 | -6 | 1.2
